BH1578 lux ind – inducers of Vibrio cholerae quorum light production without autoinducers; V. cholerae BH1578 lux reporter, luminescence, 6 h; activation, % at 18.7 µM; hit rate 0.16% among 350,000; in the data active = activation mostly above about 9.7%, no sharp cut-off
Mtb FBA inh – inhibitors of M. tuberculosis fructose-bisphosphate aldolase. P9WQA3. purified M. tuberculosis FBA, fluorescence read-out. inhibition, % at 1 µM. hit rate 2.3% among 360,000; in the data active = inhibition above about 27%;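 note: 0% = vehicle and 100% = reference inhibitor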
Target sequence (P9WQA3 whole entry, looked up): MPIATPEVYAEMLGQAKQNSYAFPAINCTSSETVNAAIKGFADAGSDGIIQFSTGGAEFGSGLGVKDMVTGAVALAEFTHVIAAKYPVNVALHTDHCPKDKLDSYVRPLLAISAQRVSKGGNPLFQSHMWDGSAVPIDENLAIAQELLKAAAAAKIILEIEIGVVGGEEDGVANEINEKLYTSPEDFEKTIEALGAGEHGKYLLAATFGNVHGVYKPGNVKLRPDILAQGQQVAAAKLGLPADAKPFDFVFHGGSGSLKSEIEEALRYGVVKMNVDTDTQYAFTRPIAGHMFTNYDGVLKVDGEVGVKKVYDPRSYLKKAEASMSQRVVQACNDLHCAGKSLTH
CCHF vOTU inh – blocks the CCHF virus ovarian tumor domain protease; CCHFV vOTU protease, Pep-AMC fluorescence; inhibition, % at 11.5 µM; hit rate 0.55% among 370,000; AID 651958; note: 0% = vehicle wells with enzyme and 100% = no enzyme wells
GDH-TPI counter – counter-screen for M. tuberculosis FBA inhibitors: GDH-TPI coupled enzymes; hit rate 1.2% among 360,000; inhibition, % at 4.8 µM; GDH-TPI coupled enzyme counterscreen, NADH absorbance;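 note: 0% = DMSO wells and 100% = wells lacking the enzyme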
* hit, by the source's call; i = inactive; · = no result shown; + = active, no number. The list is not random: actives were taken first. Their share in the collection is about 3.9%. Cut-off read from the data, not from the text of the source, unless noted: active = inhibition above about 30%; inactive = the rest.

SMILES	BH1578 lux ind	Mtb FBA inh	CCHF vOTU inh	GDH-TPI counter
COC(=O)c1c2[n+](cc3cc(OC)c(OC)cc13)CCc1cc(OC)c(OC)cc1-2	-2	0	6	43*
NS(=O)(=O)c1ccc(CNc2ccc3ccccc3n2)cc1	-1	3	-4	-1
CC(=NNC(N)=S)c1ccc2cc3c(cc2c1)OCO3	i	-1	6	25
O=C(O)c1c2c(nc3ccccc13)/C(=C/c1ccc(O)cc1)CC2	0	6	-14	13
CC(=O)c1ccc(N2CCN(S(=O)(=O)c3cn(C)c(C)n3)CC2)cc1	i	0	-2	16
CCOC(=O)c1cc2c(=O)n3ccccc3nc2n(CCCOC)c1=NC(=O)C(C)(C)C	12	+	-152	16
CCC(=NOCc1ccccc1)C(=O)NNS(=O)(=O)c1ccc(C)cc1	-3	8	0	5
O=C(COC(=O)c1ccncc1)NC(=O)C1CCCCC1	i	3	-15	4
COCc1cc(C)n(CC(=O)Nc2ccc3c(c2)OCO3)c(=O)c1C#N	0	0	5	32*
CC(=O)N1CCc2cc(S(=O)(=O)NCCC(=O)N3CCc4ccccc4C3)ccc21	-6	-2	·	3
COc1ccc(/C=N/NC(=O)c2[nH]c3ccc(Cl)cc3c2-c2ccccc2)c(C(=O)O)c1OC	i	5	29	31*
CC1CCN(c2cc(N3CCOCC3)c([N+](=O)[O-])cc2F)CC1	-14	-6	12	10
CN(C)c1ccc(NC(=O)C2C3C=CC(C3)C2C(=O)O)cc1 (stereo not drawn)	1	7	78*	13
CCCCNC(=O)N(O)C1N(/N=C/c2ccco2)C(=S)SC1(C)C (stereo not drawn)	1	-2	4	44*
COC(=O)C(C(C)=O)C1=C/C(=N\S(=O)(=O)c2ccc(C)cc2)c2ccccc2C1=O (stereo not drawn)	1	3	·	2
O=C(NCC12CC3CC(CC(C3)C1)C2)c1nc2ncccn2n1	6	0	-1	-15
Cc1c(C)c2ccc(OCC(=O)Nc3ccccc3C(N)=O)cc2oc1=O	0	3	-9	11
COc1ccc(C(=O)Nc2ccccc2N2CCCC2)cc1S(=O)(=O)N1CCOCC1	1	-1	4	0
COCCCN1C(=O)C(=O)/C(=C(/O)c2ccc(OCC(C)C)cc2C)C1c1cccnc1 (stereo not drawn)	-7	0	16	44*
O=C(NCc1ccco1)c1ccccc1F	0	3	-5	2
O=C(Cc1ccc(Br)cc1)N/N=C/c1ccc(-c2cccc(C(=O)O)c2)o1	-1	7	0	62*
O=S(=O)(Nc1nc2ccccc2nc1NCc1ccco1)c1ccc(Cl)cc1	·	2	6	10
CN(C)c1nc2sc3c(c2c(=O)n1C)CC(C)(C)OC3	-1	1	-7	19
COc1ccccc1NC(=O)Cn1c(C)nc2c(sc(=S)n2Cc2ccco2)c1=O	0	1	-5	32*
Cc1ccc([C@H]2C[C@H](n3cc(COC(=O)c4ccccc4)nn3)[C@@H](O)CN2C(=O)c2cccs2)cc1	-1	-2	-5	2
SMILES	BH1578 lux ind	Mtb FBA inh	CCHF vOTU inh	GDH-TPI counter
C(=C\c1nnc(-c2cccs2)o1)/c1ccccc1	i	18	1	51*
O=C(O)c1cccc(-c2nc3ccccc3[nH]2)c1	-1	112*	-4	7
COc1ccccc1N1CCN(C(=O)/C=C/c2c(Cl)nc3ccccn23)CC1	0	0	9	47*
COc1ccc(C(=O)Nc2ccc(-c3n[nH]c(=S)o3)cc2)cc1	i	1	4	15
CCC(=NCc1ccccc1)C1=C(O)C(C(=O)OC)C(C)(C)CC1=O (stereo not drawn)	0	6	11	13
COC(=O)C1CN(Cc2ccc(F)cc2)CCS(=O)(=O)N1Cc1cn(Cc2ccccc2)nn1 (stereo not drawn)	·	·	-2	·
COc1ccc(CNC(=O)C2CC=CCC2C(=O)O)cc1OC (stereo not drawn)	0	-7	7	1
Cc1cc(OCc2nn[nH]n2)c2c(C)c(CC(=O)O)c(=O)oc2c1	i	+	-60	19
Cc1ccc(C)c(C(O)c2ncc(-c3cccc(C(F)(F)F)c3)[nH]2)c1 (stereo not drawn)	-1	0	22	8
C#CCn1cc(/C=N/NC(=O)c2cc3ccccc3o2)c2ccccc21	i	4	5	32*
Cc1cccn2c(=O)c3cc(C(=O)NCc4ccco4)c(=N)n(CCOCCO)c3nc12	·	+	·	16
C=CCNC(=S)N/N=C/c1cn(C)c2ccccc12	0	1	6	32*
Cc1cc(=O)oc(C)c1C(=O)NCCCN1CCN(c2ccc(F)cc2)CC1	1	-2	4	40*
CCCn1c(=O)[nH]c(=O)c2c1nc(-c1ccc(C#N)cc1)n2CCOC	0	+	-27	-2
CCN(CC)C(=O)c1ccc(-c2cccs2)s1	-1	8	-9	18
Cc1cc(S(=O)(=O)ON2C(=O)c3ccccc3C2=O)ccc1F	0	37*	8	8
CCN(CC)c1ccc(S(=O)(=O)N2CCOCC2)cc1NC(=O)CSc1nncn1C	i	0	35*	-2
N#C/C(=N\Nc1cc(Cl)cc(Cl)c1)c1nnc2n1CCCCC2	i	-4	1	33*
COc1cccc2cc(-c3cc(=O)oc4ccc(OC(=O)N(C)C)cc34)oc12	0	0	-4	4
COc1cccc(/C=N/NC(=O)c2cc3c(OC)c(OC)ccc3[nH]2)c1OC	0	-3	21	33*
CN(C)c1oc(-c2ccccc2F)nc1C#N	i	+	-174	22
O=c1[nH]c(NCCO)nc2c1C1(CCCC1)Cc1ccccc1-2	i	112*	-141	9
CCOC(=O)C1CCN(C(=O)c2ccc(NS(=O)(=O)c3ccc(F)cc3C)cc2)CC1	0	0	4	3
O=c1oc2c(CN3CCOCC3)c(O)c(Cl)cc2c2c1CCCC2	·	+	-201	19
O=C(N/N=C/c1ccc([N+](=O)[O-])o1)c1cn(-c2ccccc2)nc1-c1ccc(Cl)cc1	i	-1	-4	12
SMILES	BH1578 lux ind	Mtb FBA inh	CCHF vOTU inh	GDH-TPI counter
CCN(CC)c1ccc2cc(-c3nc(-c4ccc(OC)cc4)cs3)c(=O)oc2c1	·	·	-19	·
Cc1nc(=S)c2ccccc2[nH]1	0	-5	18	31*
COc1cc(Cn2c3ccc(NC(=O)NCc4ccc(F)cc4)cc3c(=O)n2C)ccc1F	0	146*	-129	9
CCOCCCn1c(=NC(=O)c2cccs2)c(C#N)cc2c(=O)n3cccc(C)c3nc21	-1	+	-71	13
O=C1C2C3C=CC(C2C(=O)N1c1cccc(O)c1)C1C2C(=O)N(c4cccc(O)c4)C(=O)C2C31 (stereo not drawn)	-1	-1	-11	0
CCc1cc(=O)oc2c(CNCc3ccc(OC)cc3OC)c(O)c(Cl)cc12	i	+	-362	16
CC1(C)Cc2ccccc2-c2nc(NCCCO)[nH]c(=O)c21	i	200*	-156	11
CCCOc1ccc(C2C(C#N)=C(N)Oc3nc[nH]c(=O)c32)cc1OC (stereo not drawn)	-1	1	-14	2
COc1ccc(OC)c(-n2c(O)c(C=Nc3c(C)n(C)n(-c4ccccc4)c3=O)c(=O)[nH]c2=S)c1	-1	-1	-6	32*
